Results: PubChem BioAssay

System: Wnt5a (protein binding on small-molecule microarray)
Assay: Wnt5a binders on small-molecule microarray, primary screen, biophysical, 635/667 nm fluorescence (AID 1142);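 also: fluorescence read at 667 nm with signal to noise per printed feature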
Conditions: 635 nm fluorescence, higher = more signal

Row | Compound | composite z-score
1 | CCOC(=O)C1=C[C@@H](C(C)(C)C)N(S(=O)(=O)c2ccc(C)cc2)[C@H]1c1ccc(OC)cc1 | 0.474
2 | CCCCC(=C=CC[C@H](O)c1ccccc1OCCO)CCO | -0.0677
3 | C=CCC(OC(C)=O)[C@@H]1[C@@H](N(Cc2cccc3ccccc23)C(=O)c2ccc(C)cc2)c2cc(OCCCO)ccc2N1C(=O)Cc1ccc2ccccc2c1 (stereo partly specified) | 0.245
4 | COC(=O)[C@@]1(Cc2ccc(F)cc2)[C@@H]2C(=CC(=O)[C@H]2CC(=O)C(=O)N2CCCC2)CN1C(=O)c1ccccc1 | 1.74
5 | COCCCNC(=O)[C@@]1(c2ccc([N+](=O)[O-])cc2)CC(=O)N(C2CCCCC2)[C@@H]1c1ccc(CO)cc1I | 0.0398
6 | C=CCOC(=O)[C@H]1[C@@H]2C(=O)O[C@@H](c3ccccc3)[C@@H](c3ccccc3)N2[C@@H](c2ccc(OCCOC(=O)[C@H]3C[C@H]4C(=O)NCC(=O)N4[C@H]3c3ccc(O)cc3)cc2)[C@]12C(=O)Nc1ccccc12 | 0.592
7 | CC1CC/C=C\[C@H]2OC34C=CCN(CCN5CCOCC5)C(=O)[C@H]3N(C(CO)C(C)C)C(=O)[C@@H]4C2C(=O)O1 (stereo partly specified) | 0.115
8 | CC(C)c1ccc(NN2C(C(O)c3ccccc3)C=CC3C(=O)N(c4ccccc4)C(=O)C32)cc1 (stereo unspecified) | 0.297
9 | [N-]=[N+]=Nc1ccccc1C[C@@]1(C(=O)NCC(O)CO)N=C(c2ccc(OCCCO)cc2)O[C@@H]1c1ccccc1N=[N+]=[N-] (stereo partly specified) | 1.28
10 | C=C(CCCC)C(=O)CC[C@@H](OC(C)=O)c1ccc(OCCO)cc1 | 0.791
11 | CN1C(=O)C2CC=C(C3=CCO[C@@H]3[C@H]3CCCN3S(=O)(=O)c3ccccc3[N+](=O)[O-])CC2C1=O (stereo partly specified) | 0.0169
12 | CC(C)[Si](C#Cc1ccccc1)(O[C@H](c1ccccc1)c1cn(Cc2ccccc2)nn1)C(C)C | -0.0899
13 | COCCOC(=O)N1C(=O)[C@@]2(c3cc(C#CCNC(N)=O)ccc31)[C@H](C(N)=O)[C@H]1C(=O)O[C@H](c3ccccc3)[C@H](c3ccccc3)N1[C@@H]2c1ccc(O)cc1 | 0.159
14 | [N-]=[N+]=NCc1ccccc1C[C@]1(C(=O)N2CCCCC2)COC(c2ccc(OCCCO)cc2)=N1 | 0.114
15 | C=CCNC(=O)[C@H]1[C@@H]2C(=O)O[C@@H](c3ccccc3)[C@@H](c3ccccc3)N2[C@@H](c2ccc(OCCO)cc2)[C@]12C(=O)N(C(=O)OCCOC)c1ccc(C#CCC(C(=O)OC)C(=O)OC)cc12 | 1.12
16 | CCCCC(=C=CC[C@@H](O)c1ccccc1OCCO)C[C@@H](O)c1ccccn1 | -0.11
17 | COC(=O)C(CC#Cc1ccc2c(c1)[C@]1(C(=O)N2)[C@H](C(=O)NC[C@H](O)c2ccccc2)[C@H]2C(=O)O[C@H](c3ccccc3)[C@H](c3ccccc3)N2[C@@H]1c1ccc(O)cc1)C(=O)OC | -0.174
18 | COCCOC(=O)N1C(=O)[C@@]2(c3cc(C#CC4=CCCCC4)ccc31)[C@H](c1ccc(O)cc1)N1[C@H](c3ccccc3)[C@H](c3ccccc3)OC(=O)[C@H]1[C@@H]2C(=O)N1CCc2cc(OC)c(OC)cc2C1 | -0.0266

Row | Compound | composite z-score
19 | CC[C@@H](O[Si](C#C[Si](C(C)C)(C(C)C)C(C)C)(C(C)C)C(C)C)c1cn(Cc2cccc(Cl)c2)nn1 | 0.159
20 | C=C(CCCC)/C(=C/C[C@@H](OC(C)=O)c1cccc(OCCO)c1)c1cc(C(=O)OC)ccc1OC | -0.257
21 | CCCN1C(=O)[C@@]2(c3ccc([N+](=O)[O-])cc3)CC(=O)N(C3CCCCC3)[C@@H]2c2ccc(CO)cc21 | 0.0899
22 | O=C1O[C@H](c2ccccc2)[C@H](c2ccccc2)N2[C@H]1[C@@H](C(=O)N1CCN(c3ncccn3)CC1)[C@]1(C(=O)Nc3ccc(C#CC4(O)CCCCCC4)cc31)[C@H]2c1ccc(O)cc1 | 0.675
23 | CC[C@@H](O[Si](C#C[Si](C(C)C)(C(C)C)C(C)C)(C(C)C)C(C)C)c1cn([C@H](CO)Cc2ccccc2)nn1 | -0.142
24 | [N-]=[N+]=NCc1ccccc1[C@H]1OC(c2ccc(OCCCO)cc2)=N[C@@]1(CCS(=O)(=O)c1ccccc1)C(=O)O | -0.0632
25 | COC(=O)[C@@]1(Cc2ccc(F)cc2)[C@H]2c3cc(C(=O)N4CCCC4)n(Cc4ccc(OC(F)(F)F)cc4)c3C[C@H]2CN1C(=O)c1ccccc1 | -0.0554
26 | CC(C)(C)OC(=O)CC[C@]1(C(N)=O)N=C(c2ccc(OCCCO)cc2)O[C@H]1c1ccccc1N=[N+]=[N-] | 0.641
27 | O=C1OCC=C[C@H]2OC34C=CCN(Cn5nnc6ccccc65)C(=O)[C@H]3N(CCO)C(=O)[C@@H]4[C@@H]12 (stereo partly specified) | -0.26
28 | COc1cccc(C)c1NC(=O)O[C@H]1[C@H](OC(=O)Nc2ccc3c(c2)OCO3)[C@H](OC(=O)Nc2ccc3c(c2)OCO3)[C@@H](OC)O[C@@H]1CO | 0.469
29 | CN1C(=O)C2C=CC(C(O)c3cccs3)N(N(c3ccccc3)c3ccccc3)C2C1=O (stereo unspecified) | -0.0276
30 | [N-]=[N+]=NCc1ccccc1[C@H]1OC(c2ccc(OCCCO)cc2)=N[C@@]1(Cc1ccccc1N=[N+]=[N-])C(=O)O | 0.322
31 | C[C@H]1C2[C@H](Cc3ccccc3)NC(=O)[C@]23C(=O)N[C@@H](Cc2ccccc2)C(=O)N2CCC[C@H]2C(=O)NC/C=C/CC/C=C/C3[C@@H]2O[C@]12C (stereo partly specified) | 0.241
32 | COc1ccc(C(=O)Nc2ccc(CN3C(=O)[C@]4(O[C@H](CC(=O)N(CCO)Cc5ccccc5)[C@@H]([Si](C)(C)c5ccc(OC)cc5)[C@@H]4C)c4ccccc43)cc2)cc1 | 0.334
33 | CCCC=C(CCC)[C@@H](NC(=O)c1ccc(C(=O)OC)cc1)c1ccc(C(=O)OC)cc1 | 0.41
34 | O=C1C2C=CC(C(O)c3ccccn3)N(Nc3ccc([N+](=O)[O-])cc3)C2C(=O)N1c1ccccc1 (stereo unspecified) | 0.333
35 | O=C1C2C=CC(C(O)C3CCCCC3)N(Nc3ccccc3F)C2C(=O)N1c1ccccc1 (stereo unspecified) | 0.442
36 | C=C(CCCC)/C(=C/C[C@@H](OC(C)=O)c1ccc(OCCO)cc1)c1cc(C(=O)OC)ccc1OC | -0.0169
